Results taken from ChEMBL document CHEMBL1961873, “Compounds: GSK PKIS; Assays: Nanosyn kinase panel” (2012).

What was measured:
[1] = biological target: 5'-AMP-activated protein kinase catalytic subunit alpha-2 (Homo sapiens) (UniProt P54646); details: at 1 µM
[2] = biological target: T1, NUAK family SNF1-like kinase 1 (Homo sapiens) (UniProt O60285); details: at 0.1 µM
T1 sequence (whole entry): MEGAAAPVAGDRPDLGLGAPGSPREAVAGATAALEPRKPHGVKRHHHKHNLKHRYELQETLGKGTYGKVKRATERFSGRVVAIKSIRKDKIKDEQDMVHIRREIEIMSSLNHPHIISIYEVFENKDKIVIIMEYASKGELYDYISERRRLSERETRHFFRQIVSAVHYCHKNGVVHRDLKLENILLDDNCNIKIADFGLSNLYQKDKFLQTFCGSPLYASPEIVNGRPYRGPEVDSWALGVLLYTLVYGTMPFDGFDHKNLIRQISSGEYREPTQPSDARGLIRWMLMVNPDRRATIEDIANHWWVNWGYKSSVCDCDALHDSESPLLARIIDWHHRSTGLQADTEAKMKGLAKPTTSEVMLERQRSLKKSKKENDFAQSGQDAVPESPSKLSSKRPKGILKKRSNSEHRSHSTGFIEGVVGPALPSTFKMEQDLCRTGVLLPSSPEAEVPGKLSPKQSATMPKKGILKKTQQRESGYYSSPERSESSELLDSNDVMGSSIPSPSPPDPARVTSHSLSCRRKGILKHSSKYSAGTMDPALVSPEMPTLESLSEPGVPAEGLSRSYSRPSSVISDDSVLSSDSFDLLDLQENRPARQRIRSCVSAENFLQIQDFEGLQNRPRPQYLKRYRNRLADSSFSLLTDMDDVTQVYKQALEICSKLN

[3] = biological target: T1, NUAK family SNF1-like kinase 1 (Homo sapiens); details: at 1 µM
[4] = biological target: T2, Serine/threonine-protein kinase BRSK1 (Homo sapiens) (UniProt Q8TDC3); details: at 0.1 µM
T2 sequence (whole entry): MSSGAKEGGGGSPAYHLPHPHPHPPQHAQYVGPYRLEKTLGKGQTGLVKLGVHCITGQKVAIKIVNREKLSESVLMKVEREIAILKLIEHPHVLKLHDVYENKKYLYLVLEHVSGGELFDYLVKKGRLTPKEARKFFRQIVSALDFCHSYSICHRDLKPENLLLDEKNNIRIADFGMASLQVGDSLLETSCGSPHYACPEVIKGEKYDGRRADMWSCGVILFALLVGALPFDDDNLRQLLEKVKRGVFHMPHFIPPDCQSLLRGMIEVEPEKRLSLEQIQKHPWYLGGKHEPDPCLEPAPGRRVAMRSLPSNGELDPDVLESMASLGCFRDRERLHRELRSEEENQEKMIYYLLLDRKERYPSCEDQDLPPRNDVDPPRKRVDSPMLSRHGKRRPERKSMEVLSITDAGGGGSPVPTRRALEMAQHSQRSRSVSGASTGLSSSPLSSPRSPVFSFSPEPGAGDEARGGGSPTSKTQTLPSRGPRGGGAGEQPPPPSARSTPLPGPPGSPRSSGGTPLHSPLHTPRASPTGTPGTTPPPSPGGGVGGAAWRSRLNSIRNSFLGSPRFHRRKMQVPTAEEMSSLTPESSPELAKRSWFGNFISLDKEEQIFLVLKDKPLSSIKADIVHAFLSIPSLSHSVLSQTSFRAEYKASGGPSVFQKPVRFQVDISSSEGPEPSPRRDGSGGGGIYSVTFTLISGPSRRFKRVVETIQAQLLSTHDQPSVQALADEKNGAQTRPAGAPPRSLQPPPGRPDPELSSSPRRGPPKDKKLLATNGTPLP

[5] = biological target: T2, Serine/threonine-protein kinase BRSK1 (Homo sapiens); details: at 1 µM
[6] = biological target: T3, Serine/threonine-protein kinase BRSK2 (Homo sapiens) (UniProt Q8IWQ3); details: at 0.1 µM
T3 sequence (whole entry): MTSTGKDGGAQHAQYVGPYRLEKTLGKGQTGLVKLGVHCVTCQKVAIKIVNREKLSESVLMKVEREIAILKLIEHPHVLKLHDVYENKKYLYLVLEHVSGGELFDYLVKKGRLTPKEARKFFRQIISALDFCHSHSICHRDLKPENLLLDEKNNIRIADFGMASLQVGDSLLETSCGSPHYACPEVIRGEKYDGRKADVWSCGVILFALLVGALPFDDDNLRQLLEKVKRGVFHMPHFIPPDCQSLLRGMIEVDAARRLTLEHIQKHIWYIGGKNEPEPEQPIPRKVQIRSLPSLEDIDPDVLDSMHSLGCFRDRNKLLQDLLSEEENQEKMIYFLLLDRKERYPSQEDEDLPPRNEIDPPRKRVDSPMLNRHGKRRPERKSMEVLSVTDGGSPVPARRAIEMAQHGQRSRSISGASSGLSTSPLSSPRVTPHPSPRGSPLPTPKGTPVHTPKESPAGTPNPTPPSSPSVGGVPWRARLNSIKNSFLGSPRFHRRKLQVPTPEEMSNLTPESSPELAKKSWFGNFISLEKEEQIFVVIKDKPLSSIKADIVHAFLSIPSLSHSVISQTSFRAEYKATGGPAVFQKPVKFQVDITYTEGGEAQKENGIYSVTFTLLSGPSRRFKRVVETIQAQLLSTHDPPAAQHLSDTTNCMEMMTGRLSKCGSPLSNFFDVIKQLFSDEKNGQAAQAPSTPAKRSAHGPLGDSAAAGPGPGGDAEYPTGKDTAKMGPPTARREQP

[7] = biological target: T3, Serine/threonine-protein kinase BRSK2 (Homo sapiens); details: at 1 µM
[8] = biological target: Calcium/calmodulin-dependent protein kinase type 1D (Homo sapiens) (UniProt Q8IU85); details: at 0.1 µM
Sequence of Calcium/calmodulin-dependent protein kinase type 1D (Homo sapiens) (Q8IU85 whole entry, looked up): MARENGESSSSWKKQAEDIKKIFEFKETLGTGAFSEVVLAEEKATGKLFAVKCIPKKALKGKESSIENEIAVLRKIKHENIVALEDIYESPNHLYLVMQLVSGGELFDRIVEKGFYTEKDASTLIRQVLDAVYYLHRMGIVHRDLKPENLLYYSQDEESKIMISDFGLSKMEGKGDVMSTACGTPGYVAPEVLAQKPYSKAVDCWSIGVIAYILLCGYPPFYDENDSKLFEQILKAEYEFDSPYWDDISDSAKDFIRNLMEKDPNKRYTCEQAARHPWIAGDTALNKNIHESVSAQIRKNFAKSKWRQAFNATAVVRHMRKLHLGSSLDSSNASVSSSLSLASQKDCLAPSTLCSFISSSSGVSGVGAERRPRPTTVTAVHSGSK

[9] = biological target: Calcium/calmodulin-dependent protein kinase type 1D (Homo sapiens) (UniProt Q8IU85); details: at 1 µM
[10] = biological target: Calcium/calmodulin-dependent protein kinase type II subunit alpha (Homo sapiens) (UniProt Q9UQM7); details: at 0.1 µM
Sequence of Calcium/calmodulin-dependent protein kinase type II subunit alpha (Homo sapiens) (Q9UQM7 whole entry): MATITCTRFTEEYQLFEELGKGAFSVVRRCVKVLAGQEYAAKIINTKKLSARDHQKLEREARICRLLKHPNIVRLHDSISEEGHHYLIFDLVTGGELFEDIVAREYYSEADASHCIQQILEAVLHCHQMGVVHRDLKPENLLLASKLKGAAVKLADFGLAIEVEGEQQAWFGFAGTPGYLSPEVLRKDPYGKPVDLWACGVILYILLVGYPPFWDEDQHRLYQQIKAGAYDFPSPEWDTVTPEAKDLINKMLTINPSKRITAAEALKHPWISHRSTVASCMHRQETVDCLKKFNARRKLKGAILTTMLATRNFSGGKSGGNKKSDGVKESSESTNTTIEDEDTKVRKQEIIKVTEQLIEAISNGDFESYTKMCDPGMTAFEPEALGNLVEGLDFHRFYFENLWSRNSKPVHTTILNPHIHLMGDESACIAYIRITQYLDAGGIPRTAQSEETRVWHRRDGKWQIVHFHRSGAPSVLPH

[11] = biological target: Calcium/calmodulin-dependent protein kinase type II subunit alpha (Homo sapiens) (UniProt Q9UQM7); details: at 1 µM
[12] = biological target: Calcium/calmodulin-dependent protein kinase type II subunit delta (Homo sapiens) (UniProt Q13557); details: at 0.1 µM
Sequence of Calcium/calmodulin-dependent protein kinase type II subunit delta (Homo sapiens) (Q13557 whole entry): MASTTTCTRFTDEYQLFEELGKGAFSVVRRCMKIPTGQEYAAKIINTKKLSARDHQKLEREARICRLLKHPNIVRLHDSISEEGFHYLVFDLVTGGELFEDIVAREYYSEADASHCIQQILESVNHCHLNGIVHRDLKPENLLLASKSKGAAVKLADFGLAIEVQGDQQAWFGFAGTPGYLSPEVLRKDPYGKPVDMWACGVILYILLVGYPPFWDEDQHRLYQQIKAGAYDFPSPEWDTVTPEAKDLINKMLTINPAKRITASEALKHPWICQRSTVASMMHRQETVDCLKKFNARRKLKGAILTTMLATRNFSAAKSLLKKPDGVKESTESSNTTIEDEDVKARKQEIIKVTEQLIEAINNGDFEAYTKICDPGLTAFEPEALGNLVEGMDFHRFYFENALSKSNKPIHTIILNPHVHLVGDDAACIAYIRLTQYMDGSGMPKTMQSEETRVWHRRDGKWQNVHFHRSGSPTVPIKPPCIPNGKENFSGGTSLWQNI

[13] = biological target: Calcium/calmodulin-dependent protein kinase type II subunit delta (Homo sapiens) (UniProt Q13557); details: at 1 µM
[14] = biological target: T4, Calcium/calmodulin-dependent protein kinase type IV (Homo sapiens) (UniProt Q16566); details: at 0.1 µM
T4 sequence (whole entry): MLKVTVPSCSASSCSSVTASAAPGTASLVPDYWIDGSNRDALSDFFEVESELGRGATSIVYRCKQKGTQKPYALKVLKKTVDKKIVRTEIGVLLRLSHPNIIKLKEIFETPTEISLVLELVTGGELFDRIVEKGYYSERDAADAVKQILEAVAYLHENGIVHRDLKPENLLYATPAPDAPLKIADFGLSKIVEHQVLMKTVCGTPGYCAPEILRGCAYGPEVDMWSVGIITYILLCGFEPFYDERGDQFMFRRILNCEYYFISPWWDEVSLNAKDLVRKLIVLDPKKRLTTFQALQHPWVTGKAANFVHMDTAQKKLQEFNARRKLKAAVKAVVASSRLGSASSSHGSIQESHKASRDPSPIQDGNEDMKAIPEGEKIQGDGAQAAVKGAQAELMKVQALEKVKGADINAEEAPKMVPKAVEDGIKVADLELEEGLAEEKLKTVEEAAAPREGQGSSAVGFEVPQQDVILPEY

[15] = biological target: T4, Calcium/calmodulin-dependent protein kinase type IV (Homo sapiens); details: at 1 µM
[16] = biological target: T5, Serine/threonine-protein kinase Chk1 (Homo sapiens) (UniProt O14757); details: at 0.1 µM
T5 sequence (whole entry): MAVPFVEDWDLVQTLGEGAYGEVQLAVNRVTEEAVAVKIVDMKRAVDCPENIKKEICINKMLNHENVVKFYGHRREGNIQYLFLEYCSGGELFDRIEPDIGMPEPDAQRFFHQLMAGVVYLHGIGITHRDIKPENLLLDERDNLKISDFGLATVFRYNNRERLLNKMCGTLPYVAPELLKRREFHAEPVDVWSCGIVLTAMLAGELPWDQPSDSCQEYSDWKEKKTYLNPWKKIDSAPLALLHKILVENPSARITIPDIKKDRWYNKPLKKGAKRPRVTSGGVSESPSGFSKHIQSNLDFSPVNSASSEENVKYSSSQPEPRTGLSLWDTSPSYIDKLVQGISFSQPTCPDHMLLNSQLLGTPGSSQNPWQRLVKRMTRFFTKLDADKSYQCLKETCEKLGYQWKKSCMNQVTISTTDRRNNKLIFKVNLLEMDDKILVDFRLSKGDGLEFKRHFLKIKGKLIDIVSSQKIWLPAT

[17] = biological target: T5, Serine/threonine-protein kinase Chk1 (Homo sapiens); details: at 1 µM
[18] = biological target: Serine/threonine-protein kinase Chk2 (Homo sapiens) (UniProt O96017); details: at 0.1 µM
Sequence of Serine/threonine-protein kinase Chk2 (Homo sapiens) (O96017 whole entry): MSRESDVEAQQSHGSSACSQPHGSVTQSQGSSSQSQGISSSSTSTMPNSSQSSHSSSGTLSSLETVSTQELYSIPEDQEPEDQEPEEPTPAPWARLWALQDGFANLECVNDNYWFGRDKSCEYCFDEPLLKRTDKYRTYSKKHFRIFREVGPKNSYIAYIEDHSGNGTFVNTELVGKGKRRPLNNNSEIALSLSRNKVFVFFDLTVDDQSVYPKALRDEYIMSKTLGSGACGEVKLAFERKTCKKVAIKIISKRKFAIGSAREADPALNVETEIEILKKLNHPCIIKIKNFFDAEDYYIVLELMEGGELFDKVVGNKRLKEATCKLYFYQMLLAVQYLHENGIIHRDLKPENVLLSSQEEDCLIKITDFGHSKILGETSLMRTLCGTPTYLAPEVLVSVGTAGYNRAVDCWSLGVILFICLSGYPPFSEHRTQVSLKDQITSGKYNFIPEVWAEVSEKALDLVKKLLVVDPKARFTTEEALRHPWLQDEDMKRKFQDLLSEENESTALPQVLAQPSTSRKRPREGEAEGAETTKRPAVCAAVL

[19] = biological target: Serine/threonine-protein kinase Chk2 (Homo sapiens) (UniProt O96017); details: at 1 µM
[20] = biological target: Death-associated protein kinase 1 (Homo sapiens) (UniProt P53355); details: at 0.1 µM;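 further: reported figure is the mean inhibition of DAPK1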
Sequence of Death-associated protein kinase 1 (Homo sapiens) (P53355 whole entry, looked up): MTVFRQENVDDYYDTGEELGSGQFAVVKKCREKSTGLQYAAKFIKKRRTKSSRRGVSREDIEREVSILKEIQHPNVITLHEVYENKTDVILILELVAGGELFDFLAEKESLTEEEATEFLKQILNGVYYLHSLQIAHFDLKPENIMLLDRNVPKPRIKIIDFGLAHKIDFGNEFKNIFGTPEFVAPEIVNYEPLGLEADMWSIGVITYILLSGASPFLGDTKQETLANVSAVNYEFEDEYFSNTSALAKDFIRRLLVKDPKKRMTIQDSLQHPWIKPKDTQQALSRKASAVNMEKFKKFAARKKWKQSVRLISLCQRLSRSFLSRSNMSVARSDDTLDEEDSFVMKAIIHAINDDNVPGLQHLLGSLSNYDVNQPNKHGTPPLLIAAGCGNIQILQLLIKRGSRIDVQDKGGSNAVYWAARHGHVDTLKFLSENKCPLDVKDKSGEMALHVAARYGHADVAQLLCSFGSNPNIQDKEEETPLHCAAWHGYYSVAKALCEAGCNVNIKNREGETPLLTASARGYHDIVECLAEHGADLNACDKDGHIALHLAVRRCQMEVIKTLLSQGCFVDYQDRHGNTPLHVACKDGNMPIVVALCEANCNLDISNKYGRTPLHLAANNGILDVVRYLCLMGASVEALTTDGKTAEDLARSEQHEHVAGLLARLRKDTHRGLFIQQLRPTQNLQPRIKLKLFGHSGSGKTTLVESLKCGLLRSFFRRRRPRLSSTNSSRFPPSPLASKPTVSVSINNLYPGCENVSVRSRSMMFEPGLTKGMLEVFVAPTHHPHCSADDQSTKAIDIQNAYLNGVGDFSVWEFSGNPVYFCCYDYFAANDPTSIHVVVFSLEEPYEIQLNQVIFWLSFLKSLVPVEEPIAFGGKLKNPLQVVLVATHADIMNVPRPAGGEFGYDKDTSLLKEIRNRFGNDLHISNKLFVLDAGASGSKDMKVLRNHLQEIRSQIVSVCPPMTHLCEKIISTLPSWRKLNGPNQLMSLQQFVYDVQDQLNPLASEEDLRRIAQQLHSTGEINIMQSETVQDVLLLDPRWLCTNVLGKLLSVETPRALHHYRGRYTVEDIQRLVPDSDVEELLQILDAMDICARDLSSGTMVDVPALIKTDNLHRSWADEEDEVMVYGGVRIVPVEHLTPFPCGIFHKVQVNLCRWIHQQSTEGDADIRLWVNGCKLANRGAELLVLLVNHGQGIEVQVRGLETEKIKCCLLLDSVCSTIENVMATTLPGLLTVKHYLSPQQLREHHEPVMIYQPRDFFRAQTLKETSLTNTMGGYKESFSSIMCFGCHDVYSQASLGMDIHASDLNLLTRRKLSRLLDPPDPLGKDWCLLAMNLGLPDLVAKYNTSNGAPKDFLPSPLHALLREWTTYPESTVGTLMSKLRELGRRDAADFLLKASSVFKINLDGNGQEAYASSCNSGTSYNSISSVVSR

Sequence of 5'-AMP-activated protein kinase catalytic subunit alpha-2 (Homo sapiens) (P54646 whole entry, looked up): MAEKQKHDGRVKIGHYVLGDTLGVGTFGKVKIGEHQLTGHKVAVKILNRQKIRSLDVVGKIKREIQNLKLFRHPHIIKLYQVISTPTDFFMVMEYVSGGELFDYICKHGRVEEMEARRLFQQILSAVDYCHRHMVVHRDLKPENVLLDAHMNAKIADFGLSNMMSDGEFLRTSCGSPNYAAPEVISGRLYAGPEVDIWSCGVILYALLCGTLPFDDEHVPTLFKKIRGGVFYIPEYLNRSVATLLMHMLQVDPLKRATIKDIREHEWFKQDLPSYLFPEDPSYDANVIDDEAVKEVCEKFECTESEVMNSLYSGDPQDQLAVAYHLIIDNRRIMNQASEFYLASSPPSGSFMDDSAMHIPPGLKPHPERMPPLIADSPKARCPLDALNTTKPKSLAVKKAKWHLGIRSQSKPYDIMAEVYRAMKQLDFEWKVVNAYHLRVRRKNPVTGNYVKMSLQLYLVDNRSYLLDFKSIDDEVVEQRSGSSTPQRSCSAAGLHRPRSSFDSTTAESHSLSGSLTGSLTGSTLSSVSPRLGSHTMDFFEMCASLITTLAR

Row | Compound | inhibition [1] [%] | inhibition [2] [%] | inhibition [3] [%] | inhibition [4] [%] | inhibition [5] [%] | inhibition [6] [%] | inhibition [7] [%] | inhibition [8] [%] | inhibition [9] [%] | inhibition [10] [%] | inhibition [11] [%] | inhibition [12] [%] | inhibition [13] [%] | inhibition [14] [%] | inhibition [15] [%] | inhibition [16] [%] | inhibition [17] [%] | inhibition [18] [%] | inhibition [19] [%] | inhibition [20] [%]
1 | [O-][S+]1CCN(Cc2ccc(-c3ccc4ncnc(Nc5ccc(OCc6cccc(F)c6)c(Cl)c5)c4c3)o2)CC1 | 5.75 | 0.9 | 3.1 | 1.17 | 3.09 | 3.06 | 4.57 | 0.83 | 1.18 | 3.06 | 0.16 | 2.62 | 3.95 | 0.28 | 2.28 | 7.38 | 10.6 | 1.91 | 3.16 | 6.57
2 | COc1ccc2c(-c3ccnc(Nc4cccc(OC(F)(F)F)c4)n3)cnn2n1 | 5.72 | 6.86 | 30.7 | -1.42 | 3.33 | 2.27 | 3.88 | 0.18 | 2.77 | 4.78 | 3.59 | 2.75 | 5.82 | -0.96 | -0.82 | 3.59 | 5.26 | 3.11 | 5.21 | 5.2
3 | COc1ccc2[nH]c3c4[nH]c5ccc(OC)cc5c4c4c(c3c2c1)C(=O)NC4=O | 51.6 | 78 | 77.3 | 71.3 | 102 | 92.2 | 94.9 | 6.96 | 39.6 | 6.99 | 22.9 | 17.4 | 57.6 | -5.78 | -3.69 | 22.4 | 65.6 | 81.2 | 83.4 | 2
4 | CCn1c(-c2nonc2N)nc2cnc(Oc3cccc(NC(=O)c4ccc(N(C)C)cc4)c3)cc21 | 10.1 | 3.21 | 18.7 | 1.7 | 3.54 | 2.26 | 2.76 | 0.25 | 2.17 | 0.79 | 5.87 | 1.23 | 17.3 | 0.01 | 1.14 | 0.31 | 5.78 | 1.31 | 8.31 | 1.42
5 | NC(=O)c1sc(-n2cnc3ccc(C(F)(F)F)cc32)cc1OCc1ccccc1Br | 3.78 | -0.18 | 3.82 | 0.06 | 1.03 | 2.41 | 4.25 | -0.93 | 0.69 | 1.87 | 3.63 | 2.57 | 7.23 | 1.31 | 2.02 | -3.21 | -0.7 | 2.54 | 3.23 | -0.43
6 | FC(F)(F)c1cccc(-c2nn3ncccc3c2-c2ccnc(Nc3ccc4c(c3)OCCO4)n2)c1 | 4.13 | 1.51 | 5.87 | 3.69 | 2.81 | 2.37 | 2.54 | -0.54 | 1.75 | 1.98 | 2.43 | 1.59 | 3.33 | 0.49 | 0.92 | 1.89 | 2.98 | 1.74 | 3.43 | 2.28
7 | N#Cc1c(NC(=O)c2ccc(F)cc2)sc2c1CCCC2 | 2.24 | -1.13 | 2.02 | 1.51 | 1.17 | 0.78 | 2.38 | 0.76 | 0.45 | 0.66 | -0.01 | 0.08 | 0.72 | -0.9 | 2.49 | 0.15 | 0.56 | -0.21 | 0.73 | 0.39
